Laboratory results as given in the supplement of paper PMC10849652.
Of roughly 7,900 targets only a part is listed; those with a hit were picked by preference. About 0.6% of all pairs of compound and target were hits.

Columns and labels:
Experiment in all cases: log2 fold change, soluble protein after heating vs DMSO (PISA); higher = thermal stabilisation; K562 cells, 10 uM, 30 min; active = over 0.2 and 3.5 SD of the protein, either way, in both replicates (recomputed)
[1] = compound: CS(=O)(=O)c1ccc(-c2cnc(N)c(C(=O)Nc3ccccc3)n2)cc1
Method in brief: (§1)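 K562 cells at 2×10^6 cells/mL were treated with 10 μM compound for 30 min. Aliquots were heated for 3 min across 48°C-58°C, pooled, and extracted in PBS with 0.5% NP-40 at 4°C; soluble protein was the supernatant after 21,000xg for 90 min. Soluble protein was quantified by TMTpro 16plex LC-MS/MS with channel sums equalised, and reported as log2 fold change in thermal stability against DMSO controls, with values from duplicates.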

crizotinib = compound: C[C@@H](Oc1cc(-c2cnn(C3CCNCC3)c2)cnc1N)c1c(Cl)ccc(F)c1Cl [crizotinib]
Method in brief: as §1

[2] = compound: C[C@@H]1COCCN1C2=NC(=NC(=C2)C3(CC3)S(=O)(=O)C)C4=C5C=CNC5=CC=C4
Method in brief: as §1

[3] = compound: C[C@H](C1=CC=C(C=C1)C(=O)NC2=C3C=CNC3=NC=C2)N
Method in brief: as §1

duvelisib = compound: C[C@H](Nc1ncnc2nc[nH]c12)c1cc2cccc(Cl)c2c(=O)n1-c1ccccc1 [duvelisib]
Method in brief: as §1

gandotinib = compound: Cc1cc(Nc2cc(CN3CCOCC3)c3nc(C)c(Cc4ccc(Cl)cc4F)n3n2)n[nH]1 [gandotinib]
Method in brief: as §1

tozasertib = compound: Cc1cc(Nc2cc(N3CCN(C)CC3)nc(Sc3ccc(NC(=O)C4CC4)cc3)n2)n[nH]1 [tozasertib]
Method in brief: as §1

[4] = compound: Cc1cc(SCc2sc(-c3ccc(C(F)(F)F)cc3)nc2C)ccc1OCC(=O)O
Method in brief: as §1

doramapimod = compound: Cc1ccc(-n2nc(C(C)(C)C)cc2NC(=O)Nc2ccc(OCCN3CCOCC3)c3ccccc23)cc1 [doramapimod]
Method in brief: as §1

ispinesib = compound: Cc1ccc(C(=O)N(CCCN)[C@@H](c2nc3cc(Cl)ccc3c(=O)n2Cc2ccccc2)C(C)C)cc1 [ispinesib]
Method in brief: as §1

bafetinib = compound: Cc1ccc(NC(=O)c2ccc(CN3CC[C@H](N(C)C)C3)c(C(F)(F)F)c2)cc1Nc1nccc(-c2cncnc2)n1 [bafetinib]
Method in brief: as §1

[5] = compound: Cc1cccc(CC(=O)N2CCc3c2ccc(-c2cn(C)c4ncnc(N)c24)c3F)n1
Method in brief: as §1

nilotinib = compound: Cc1cn(-c2cc(NC(=O)c3ccc(C)c(Nc4nccc(-c5cccnc5)n4)c3)cc(C(F)(F)F)c2)cn1 [nilotinib]
Method in brief: as §1

[6] = compound: Cc1nc(Nc2n[nH]c3c2CN(C(=O)N[C@H](CN(C)C)c2ccccc2)C3(C)C)c2sccc2n1
Method in brief: as §1

dasatinib = compound: Cc1nc(Nc2ncc(C(=O)Nc3c(C)cccc3Cl)s2)cc(N2CCN(CCO)CC2)n1 [dasatinib]
Method in brief: as §1

[7] = compound: Cc1ncc(-c2ccnc(Nc3ccc(S(C)(=O)=O)cc3)n2)n1C(C)C
Method in brief: as §1

[8] = compound: Cn1cc(-c2ccc3c(c2)CCN3C(=O)Cc2cccc(C(F)(F)F)c2)c2c(N)ncnc21
Method in brief: as §1

[9] = compound: Cn1cc(-c2ccc3nnc(C(F)(F)c4ccc5ncccc5c4)n3n2)cn1
Method in brief: as §1

tipifarnib = compound: Cn1cncc1[C@@](N)(c1ccc(Cl)cc1)c1ccc2c(c1)c(-c1cccc(Cl)c1)cc(=O)n2C [tipifarnib]
Method in brief: as §1

mubritinib = compound: FC(F)(F)c1ccc(/C=C/c2nc(COc3ccc(CCCCn4ccnn4)cc3)co2)cc1 [mubritinib]
Method in brief: as §1

Measured: log2 fold change

ATP7B (UniProt P35670)
inactive: [1] -0.009 | crizotinib -0.005 | [2] 0.03 | [3] 0.065 | duvelisib 0.092 | gandotinib -0.141 | tozasertib 0.033 | [4] -0.014 | doramapimod 0.137 | ispinesib -0.015 | bafetinib -0.009 | [5] -0.032 | nilotinib 0.006 | [6] -0.017 | dasatinib -0.153 | [7] 0.087 | [8] 0.015 | [9] 0.001 | tipifarnib 0.019 | mubritinib -0.079

ARFGAP1 (UniProt Q8N6T3)
Sequence of UniProt Q8N6T3 (Q8N6T3 whole entry, looked up): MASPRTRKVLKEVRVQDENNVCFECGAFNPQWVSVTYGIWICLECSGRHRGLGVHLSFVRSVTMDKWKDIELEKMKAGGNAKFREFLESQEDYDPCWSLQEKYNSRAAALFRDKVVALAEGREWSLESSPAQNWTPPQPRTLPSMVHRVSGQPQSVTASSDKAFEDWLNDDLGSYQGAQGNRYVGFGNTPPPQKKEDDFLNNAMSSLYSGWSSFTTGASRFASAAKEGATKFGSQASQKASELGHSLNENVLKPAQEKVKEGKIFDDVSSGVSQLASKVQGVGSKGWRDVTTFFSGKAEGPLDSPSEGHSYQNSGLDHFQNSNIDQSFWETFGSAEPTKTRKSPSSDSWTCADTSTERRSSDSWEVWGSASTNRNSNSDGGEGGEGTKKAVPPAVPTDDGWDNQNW
inactive: [1] 0.009 | crizotinib 0.094 | [2] 0.048 | [3] -0.016 | duvelisib -0.011 | gandotinib -0.038 | tozasertib 0.138 | [4] 0.047 | doramapimod -0.13 | ispinesib 0.008 | bafetinib -0.041 | [5] -0.009 | nilotinib -0.015 | [6] -0.193 | dasatinib -0.097 | [7] -0.004 | [8] -0.003 | [9] 0.008 | tipifarnib -0.036 | mubritinib -0.022

ABCC5 (UniProt O15440)
Sequence of UniProt O15440 (O15440 whole entry, looked up): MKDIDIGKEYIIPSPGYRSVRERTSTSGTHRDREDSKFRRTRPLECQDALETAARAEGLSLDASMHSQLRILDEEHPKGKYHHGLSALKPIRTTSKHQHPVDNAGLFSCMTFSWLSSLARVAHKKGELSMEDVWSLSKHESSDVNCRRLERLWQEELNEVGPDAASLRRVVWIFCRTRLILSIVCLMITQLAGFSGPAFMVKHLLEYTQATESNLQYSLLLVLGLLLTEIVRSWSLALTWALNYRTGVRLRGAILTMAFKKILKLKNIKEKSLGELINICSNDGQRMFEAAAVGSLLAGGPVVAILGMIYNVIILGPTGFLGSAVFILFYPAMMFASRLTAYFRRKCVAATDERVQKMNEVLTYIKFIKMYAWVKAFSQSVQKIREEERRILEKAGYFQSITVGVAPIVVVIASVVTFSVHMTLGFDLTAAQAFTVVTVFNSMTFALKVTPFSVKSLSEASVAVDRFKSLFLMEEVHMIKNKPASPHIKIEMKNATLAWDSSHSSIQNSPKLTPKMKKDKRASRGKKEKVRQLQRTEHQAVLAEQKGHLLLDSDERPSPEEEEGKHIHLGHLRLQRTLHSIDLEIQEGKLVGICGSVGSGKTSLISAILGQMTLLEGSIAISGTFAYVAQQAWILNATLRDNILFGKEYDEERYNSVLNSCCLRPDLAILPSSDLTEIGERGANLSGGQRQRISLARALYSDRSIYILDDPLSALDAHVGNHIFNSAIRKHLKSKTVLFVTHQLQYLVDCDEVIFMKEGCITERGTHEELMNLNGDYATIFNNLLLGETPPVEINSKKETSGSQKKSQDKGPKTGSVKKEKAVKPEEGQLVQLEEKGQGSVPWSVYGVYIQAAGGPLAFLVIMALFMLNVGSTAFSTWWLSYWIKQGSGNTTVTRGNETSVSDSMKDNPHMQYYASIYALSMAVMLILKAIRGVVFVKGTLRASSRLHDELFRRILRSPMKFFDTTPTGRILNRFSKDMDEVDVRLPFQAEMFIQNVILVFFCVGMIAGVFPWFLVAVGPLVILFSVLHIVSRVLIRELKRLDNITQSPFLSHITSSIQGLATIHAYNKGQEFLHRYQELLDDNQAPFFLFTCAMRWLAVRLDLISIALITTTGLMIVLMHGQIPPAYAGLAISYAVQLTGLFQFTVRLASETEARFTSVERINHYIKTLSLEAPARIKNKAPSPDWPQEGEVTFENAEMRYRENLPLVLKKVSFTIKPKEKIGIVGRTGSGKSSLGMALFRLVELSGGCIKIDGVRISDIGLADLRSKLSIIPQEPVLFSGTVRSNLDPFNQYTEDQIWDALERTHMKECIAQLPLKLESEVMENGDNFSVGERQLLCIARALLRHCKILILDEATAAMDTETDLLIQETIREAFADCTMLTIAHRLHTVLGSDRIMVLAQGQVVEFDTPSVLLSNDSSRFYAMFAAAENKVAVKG
inactive: [1] 0.045 | crizotinib -0.011 | [2] 0.031 | [3] 0.088 | duvelisib 0.037 | gandotinib -0.05 | tozasertib -0.023 | [4] -0.011 | doramapimod -0.023 | ispinesib -0.071 | bafetinib -0.027 | [5] 0.068 | nilotinib -0.21 | dasatinib -0.035 | [7] -0.015 | [8] 0.017 | [9] 0.053 | tipifarnib -0.009 | mubritinib 0.124
active: [6] -0.219

BCCIP (UniProt Q9P287)
inactive: [1] -0.015 | crizotinib -0.02 | [2] -0.044 | [3] 0.074 | duvelisib -0.03 | gandotinib -0.093 | tozasertib -0.005 | [4] 0.037 | doramapimod 0.01 | ispinesib 0.001 | bafetinib 0.048 | [5] 0 | nilotinib -0.019 | [6] -0.022 | dasatinib -0.161 | [7] 0.03 | [8] -0.009 | [9] -0.006 | tipifarnib 0.006 | mubritinib 0.001

ATP6V0A2 (UniProt Q9Y487)
Sequence of UniProt Q9Y487 (Q9Y487 whole entry, looked up): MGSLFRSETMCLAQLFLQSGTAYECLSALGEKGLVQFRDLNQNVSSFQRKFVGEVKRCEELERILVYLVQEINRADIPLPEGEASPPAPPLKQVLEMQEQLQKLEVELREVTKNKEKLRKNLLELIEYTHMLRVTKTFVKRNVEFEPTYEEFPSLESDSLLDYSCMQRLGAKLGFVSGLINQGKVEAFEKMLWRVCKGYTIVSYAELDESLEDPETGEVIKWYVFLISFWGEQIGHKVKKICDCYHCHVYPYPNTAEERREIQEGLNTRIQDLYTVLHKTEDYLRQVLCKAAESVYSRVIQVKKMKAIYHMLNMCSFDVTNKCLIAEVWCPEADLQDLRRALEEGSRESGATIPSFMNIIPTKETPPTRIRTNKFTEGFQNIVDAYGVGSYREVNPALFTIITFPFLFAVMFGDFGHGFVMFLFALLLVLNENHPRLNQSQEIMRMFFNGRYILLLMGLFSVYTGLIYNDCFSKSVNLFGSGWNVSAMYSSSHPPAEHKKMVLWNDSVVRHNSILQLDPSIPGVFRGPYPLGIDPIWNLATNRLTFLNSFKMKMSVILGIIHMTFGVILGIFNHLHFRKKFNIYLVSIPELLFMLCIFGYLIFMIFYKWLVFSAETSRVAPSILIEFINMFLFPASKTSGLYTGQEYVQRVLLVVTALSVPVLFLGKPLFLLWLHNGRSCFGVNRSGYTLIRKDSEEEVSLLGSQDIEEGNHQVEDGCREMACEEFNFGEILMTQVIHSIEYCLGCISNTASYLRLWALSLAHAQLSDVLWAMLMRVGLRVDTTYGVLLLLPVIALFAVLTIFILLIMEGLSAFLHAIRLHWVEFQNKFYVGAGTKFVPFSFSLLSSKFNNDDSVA
inactive: [1] -0.002 | crizotinib -0.197 | [2] -0.048 | [3] 0.07 | duvelisib -0.062 | gandotinib -0.006 | tozasertib 0.014 | [4] 0.064 | doramapimod 0.09 | ispinesib -0.18 | bafetinib -0.041 | [5] 0.007 | nilotinib 0.035 | [6] 0.006 | dasatinib -0.006 | [7] -0.077 | [8] -0.019 | [9] 0.027 | tipifarnib 0.008 | mubritinib -0.019

ACSF3 (UniProt Q4G176)
inactive: [1] 0.018 | crizotinib 0.063 | [2] -0.002 | [3] 0.026 | duvelisib 0.014 | gandotinib 0.09 | tozasertib 0.023 | [4] 0.022 | doramapimod -0.027 | ispinesib 0.174 | bafetinib -0.13 | [5] -0.105 | nilotinib 0.084 | [6] 0.135 | dasatinib -0.073 | [7] 0.022 | [8] -0.278 | [9] -0.02 | tipifarnib 0.062
active: mubritinib -0.433

BST2 (UniProt Q10589)
inactive: [1] -0.023 | crizotinib 0.066 | [2] 0.006 | [3] -0.055 | duvelisib -0.004 | gandotinib -0.016 | tozasertib -0.009 | [4] -0.074 | doramapimod 0.023 | ispinesib -0.078 | bafetinib 0.061 | [5] -0.009 | nilotinib 0.048 | [6] -0.059 | dasatinib -0.016 | [7] -0.096 | [8] -0.052 | [9] 0.029 | tipifarnib 0.036 | mubritinib -0.015

AKAP8 (UniProt O43823)
inactive: [1] 0.047 | crizotinib -0.104 | [2] 0.077 | [3] 0.062 | duvelisib 0.032 | gandotinib -0.036 | tozasertib 0.005 | [4] 0.061 | doramapimod 0.033 | ispinesib -0.103 | bafetinib -0.051 | [5] -0.008 | nilotinib -0.001 | [6] -0.044 | dasatinib -0.155 | [7] -0.042 | [8] -0.007 | [9] -0.049 | tipifarnib 0.022 | mubritinib 0.028

ATP12A isoform 2 (UniProt P54707)
inactive: [1] 0.02 | crizotinib 0.162 | [2] 0.138 | [3] -0.087 | duvelisib 0.067 | gandotinib -0.047 | tozasertib -0.027 | [4] -0.056 | doramapimod -0.004 | ispinesib 0.137 | bafetinib 0.026 | [5] 0.011 | nilotinib 0.02 | [6] -0.007 | dasatinib 0.022 | [7] 0.007 | [8] 0.066 | [9] 0.04 | tipifarnib 0.016 | mubritinib 0.018

ARFIP1 isoform 2 (UniProt P53367)
Sequence of UniProt P53367 (P53367 whole entry, looked up): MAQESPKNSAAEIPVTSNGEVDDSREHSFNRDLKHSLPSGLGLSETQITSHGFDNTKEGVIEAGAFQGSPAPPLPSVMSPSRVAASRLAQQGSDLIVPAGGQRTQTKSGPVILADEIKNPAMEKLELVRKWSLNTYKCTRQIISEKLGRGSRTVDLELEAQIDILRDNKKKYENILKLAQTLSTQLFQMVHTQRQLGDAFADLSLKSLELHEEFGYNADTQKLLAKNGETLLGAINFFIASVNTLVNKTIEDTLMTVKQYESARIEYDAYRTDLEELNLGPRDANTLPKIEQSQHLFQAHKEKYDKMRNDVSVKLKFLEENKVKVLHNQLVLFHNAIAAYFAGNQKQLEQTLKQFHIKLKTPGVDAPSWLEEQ
inactive: [1] -0.03 | crizotinib -0.266 | [2] 0.047 | duvelisib 0.11 | gandotinib -0.112 | [4] 0.081 | doramapimod 0.087 | bafetinib -0.281 | [5] -0.195 | nilotinib -0.147 | [6] -0.049 | dasatinib -0.316 | [7] -0.013 | tipifarnib -0.024 | mubritinib -0.004

AP2B1 isoform 2 (UniProt P63010)
Sequence of UniProt P63010 (P63010 whole entry, looked up): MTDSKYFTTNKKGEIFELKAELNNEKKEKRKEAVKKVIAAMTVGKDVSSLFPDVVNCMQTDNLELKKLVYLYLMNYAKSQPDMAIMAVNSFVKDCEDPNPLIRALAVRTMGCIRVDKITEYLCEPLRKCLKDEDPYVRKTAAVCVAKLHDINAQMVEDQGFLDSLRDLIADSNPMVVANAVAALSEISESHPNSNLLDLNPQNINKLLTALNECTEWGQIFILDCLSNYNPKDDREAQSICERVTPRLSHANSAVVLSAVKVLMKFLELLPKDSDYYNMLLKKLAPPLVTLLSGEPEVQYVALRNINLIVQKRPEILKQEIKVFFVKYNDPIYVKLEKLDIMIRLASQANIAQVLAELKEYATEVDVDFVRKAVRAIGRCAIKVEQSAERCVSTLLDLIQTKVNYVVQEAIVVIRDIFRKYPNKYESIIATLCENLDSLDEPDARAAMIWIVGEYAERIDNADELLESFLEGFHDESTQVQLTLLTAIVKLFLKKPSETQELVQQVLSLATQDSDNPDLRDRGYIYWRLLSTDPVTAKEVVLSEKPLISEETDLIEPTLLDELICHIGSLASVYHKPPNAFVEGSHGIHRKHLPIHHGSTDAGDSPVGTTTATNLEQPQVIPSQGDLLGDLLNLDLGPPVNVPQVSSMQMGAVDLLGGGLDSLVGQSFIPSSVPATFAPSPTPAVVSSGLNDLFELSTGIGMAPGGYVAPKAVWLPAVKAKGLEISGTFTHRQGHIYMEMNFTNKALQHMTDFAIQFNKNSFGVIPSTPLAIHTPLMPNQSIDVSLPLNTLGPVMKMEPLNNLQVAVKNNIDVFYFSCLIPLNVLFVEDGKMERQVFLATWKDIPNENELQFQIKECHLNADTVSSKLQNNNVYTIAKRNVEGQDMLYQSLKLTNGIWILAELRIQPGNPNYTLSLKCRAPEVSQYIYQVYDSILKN
inactive: [1] 0.022 | crizotinib -0.029 | [2] -0.005 | [3] -0.161 | duvelisib 0.004 | gandotinib 0.016 | tozasertib -0.056 | [4] 0.007 | doramapimod -0.006 | ispinesib 0.014 | bafetinib 0.024 | [5] -0.01 | nilotinib -0.019 | [6] 0.019 | dasatinib 0.035 | [7] -0.032 | [8] -0.029 | [9] 0.004 | tipifarnib -0.014 | mubritinib -0.01

ALKBH4 (UniProt Q9NXW9)
inactive: [1] 0.082 | crizotinib -0.033 | [2] 0.172 | [3] 0.029 | duvelisib -0.068 | gandotinib -0.084 | tozasertib 0.024 | [4] 0.12 | doramapimod 0.037 | ispinesib -0.109 | bafetinib 0.038 | [5] 0.087 | dasatinib 0 | [8] -0.022 | [9] 0.017 | tipifarnib -0.001 | mubritinib -0.122

ADPRH (UniProt P54922)
Sequence of UniProt P54922 (P54922 whole entry, looked up): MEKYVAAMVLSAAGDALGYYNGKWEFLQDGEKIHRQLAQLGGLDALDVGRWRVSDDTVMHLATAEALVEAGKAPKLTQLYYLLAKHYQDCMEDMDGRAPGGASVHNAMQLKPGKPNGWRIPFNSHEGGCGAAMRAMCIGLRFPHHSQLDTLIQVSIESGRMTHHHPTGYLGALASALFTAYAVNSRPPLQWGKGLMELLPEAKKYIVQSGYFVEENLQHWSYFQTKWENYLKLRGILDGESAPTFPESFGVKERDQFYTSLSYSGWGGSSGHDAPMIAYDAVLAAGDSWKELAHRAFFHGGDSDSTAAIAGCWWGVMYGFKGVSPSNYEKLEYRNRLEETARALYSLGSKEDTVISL
inactive: [1] 0.123 | crizotinib 0.056 | [2] 0.201 | gandotinib 0.157 | tozasertib -0.033 | doramapimod -0.071 | ispinesib -0.002 | bafetinib 0.082 | [5] -0.29 | nilotinib 0.141 | [6] 0.026 | [7] -0.161 | [9] 0.038 | tipifarnib -0.005 | mubritinib 0.015

ABCA3 (UniProt Q99758)
inactive: [1] 0.111 | [2] 0.174 | [3] 0.073 | duvelisib 0.035 | gandotinib 0.036 | tozasertib 0.005 | [4] 0.014 | doramapimod 0.031 | bafetinib 0.164 | [5] -0.053 | dasatinib -0.027 | [8] -0.022 | [9] 0.019 | tipifarnib 0.058
active: crizotinib -0.361 | ispinesib -0.502

AFG1L (UniProt Q8WV93)
inactive: [1] -0.04 | crizotinib -0.027 | [2] 0.074 | [3] 0.001 | duvelisib 0.078 | tozasertib -0.147 | [4] -0.019 | doramapimod 0.002 | ispinesib -0.253 | bafetinib -0.041 | nilotinib -0.061 | [6] -0.048 | dasatinib -0.023 | [7] 0.043 | [8] 0.077 | [9] 0.109 | tipifarnib 0.19 | mubritinib 0.031

ASB6 (UniProt Q9NWX5)
Sequence of UniProt Q9NWX5 (Q9NWX5 whole entry, looked up): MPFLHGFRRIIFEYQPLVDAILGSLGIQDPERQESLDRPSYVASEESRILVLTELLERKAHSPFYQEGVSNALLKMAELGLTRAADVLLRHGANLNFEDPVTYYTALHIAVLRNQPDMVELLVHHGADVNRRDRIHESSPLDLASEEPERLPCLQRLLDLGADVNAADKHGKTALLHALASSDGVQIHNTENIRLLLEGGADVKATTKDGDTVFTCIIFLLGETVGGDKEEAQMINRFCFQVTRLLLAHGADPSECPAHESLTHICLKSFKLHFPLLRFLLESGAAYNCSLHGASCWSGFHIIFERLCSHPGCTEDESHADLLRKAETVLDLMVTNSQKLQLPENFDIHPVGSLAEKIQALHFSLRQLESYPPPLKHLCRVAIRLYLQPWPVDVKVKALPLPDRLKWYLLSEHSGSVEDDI
inactive: [1] 0.019 | crizotinib 0.013 | [2] -0.025 | gandotinib 0.109 | doramapimod 0.037 | ispinesib -0.143 | bafetinib -0.039 | [5] 0.014 | nilotinib -0.066 | [6] -0.279 | [7] -0.07 | [9] -0.034 | tipifarnib -0.02 | mubritinib 0.037

APH1A (UniProt Q96BI3)
Sequence of UniProt Q96BI3 (Q96BI3 whole entry, looked up): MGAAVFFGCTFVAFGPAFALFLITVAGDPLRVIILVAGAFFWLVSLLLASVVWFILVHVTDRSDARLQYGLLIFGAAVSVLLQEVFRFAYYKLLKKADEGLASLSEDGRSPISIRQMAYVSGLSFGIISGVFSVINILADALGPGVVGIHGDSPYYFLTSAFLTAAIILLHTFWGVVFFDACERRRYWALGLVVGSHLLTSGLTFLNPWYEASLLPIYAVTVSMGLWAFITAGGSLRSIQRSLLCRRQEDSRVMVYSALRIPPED
inactive: [1] 0.048 | crizotinib -0.151 | [3] 0.021 | duvelisib 0.035 | gandotinib -0.075 | tozasertib 0.015 | [4] -0.036 | doramapimod 0.073 | bafetinib 0.132 | [5] -0.06 | nilotinib -0.037 | [6] -0.04 | dasatinib -0.039 | [7] 0.028 | [8] 0.036 | tipifarnib -0.06 | mubritinib 0.05
